High-throughput results deposited in PubChem BioAssay by National Center for Advancing Translational Sciences (NCATS).
An excerpt weighted towards active compounds, which were near 19% of everything screened.
IL1B secr inh: qHTS for Inhibitors of Inflammasome Signaling: IL-1-beta AlphaLISA Primary Screen. THP-1 LPS/ATP IL-1B secretion, AlphaLISA, 16 h; hits give low values. activity change, % at 57.5 µM. 360,000 compounds, 4.7% hits; in the data active = activity change below about -50%; inconclusive = mostly about -30% to -49%
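THP-1 cells pretreated 1 hr with compounds (up to 57.5 uM final), then stimulated with LPS (250 ng/mL final) plus ATP (1.25 mM final); secreted IL-1B measured by AlphaLISA after 16 hr, decreased signal indicating inhibition.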
HT1080 IDH1KD tx: qHTS for induction of synthetic lethality in tumor cells producing 2HG: qHTS for the HT-1080-IDH1KD cell line | HT-1080 IDH1 knockdown viability, ATP luminescence, 48 h | Potency, µM (titrated, usually from 46.1 µM), hits mostly cytotoxic | 360,000 compounds, 2% hits
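% activity derives from luminescence (CellTiter-Glo), normalised to DMSO and no-cell wells. HT-1080-IDH1KD cells, 750/well, had 48 h compound exposure at 37 °C.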
TDP1 cell CPT: qHTS for Inhibitors of human tyrosyl-DNA phosphodiesterase 1 (TDP1): qHTS in cells in presence of CPT. Potency, µM (highest dose often 46.2 µM), most hits filed as inhibitors. 420,000 compounds, 12% hits. chicken DT40 Tdp1-/-;hTDP1 cells + 20 nM CPT, ATP luminescence, 48 h; note: nearly all actives have a fitted effect of over 55% in size
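Chicken DT40 Tdp1-/- cells stably complemented with human TDP1 were seeded at 400 cells/well in medium containing 20 nM camptothecin, exposed to pin-transferred compounds, and grown at 37 °C for at least 48 hr. Viability was read as ATP luminescence.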
DT40 TDP1 no CPT: qHTS for Inhibitors of human tyrosyl-DNA phosphodiesterase 1 (TDP1): qHTS in cells in absence of CPT; DT40 Tdp1-/- hTDP1 cells, no CPT, ATP luminescence, 48 h; Potency, µM (doses to about 46.2 µM), usual class: inhibitors; 420,000 compounds, 15% hits; AID 686978, 2013; note: nearly all actives have a fitted effect of over 55% in size
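A cellular qHTS used chicken DT40 cells lacking endogenous Tdp1 but carrying stably transfected human TDP1. Compounds were applied without camptothecin, and cell growth kinetics were judged by ATP-dependent luminescence after ≥48 hr.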
uPA generation: qHTS for Inhibitors of Cell Surface uPA Generation. Potency, µM (top dose mostly 38.3 µM), hits mostly inhibitors. cell surface uPA generation assay, qHTS. 330,000 compounds, 0.31% hits; active = well fitted inhibition curve with a large enough effect; inconclusive = small, poorly fitted or top-dose-only effect; inactive = no such curve, though single readings can be large or run the other way; tested in mouse RAW 264.7 cells; note: nearly all actives have a fitted effect of over 55% in size
HT1080NT lethal: qHTS for induction of synthetic lethality in tumor cells producing 2HG: qHTS for the HT-1080-NT fibrosarcoma cell line; 360,000 compounds, 1.6% hits; HT-1080-NT fibrosarcoma viability, CellTiter-Glo ATP luminescence, 48 h; Potency, µM (doses to about 46.1 µM), actives largely listed as cytotoxic;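 note: NT is the 2HG producing partner of a matched IDH1 knockdown line; nearly all actives have a fitted effect of over 55% in size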
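Viability by CellTiter-Glo luminescence after 48 h compound exposure at 37C of HT-1080-NT cells (750/well, RPMI, 5% FBS). % activity scaled between DMSO wells and medium-only wells, then curve-fitted and categorized by curve class.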
Hits are given with their value; i = inactive; ? = inconclusive; nt = no result shown; ! = not active in a repeat; [ ] = another dose, or the depositor's remark. Unless noted, calls come from the whole dose curve; as a rule, active = well fitted curve in the direction sought with a large enough effect; inconclusive = small, poorly fitted or top-dose-only effect, or another doubt; inactive = no such curve, though single readings can be large; an effect the other way counts as inactive or inconclusive.

SMILES	IL1B secr inh	HT1080 IDH1KD tx	TDP1 cell CPT	DT40 TDP1 no CPT	uPA generation	HT1080NT lethal
Cc1c(CNCCCc2ccccc2)c(C(=O)O)c(C)n1Cc1ccccc1	i	i	i	i	i	i
CC(=O)Nc1ccc(S(=O)(=O)Nc2cccc(-n3c(C)nc4ccccc4c3=O)c2)cc1	i	i	i	i	i	i
CN(C)S(=O)(=O)c1cccc(NC(=S)N2CCc3ccccc32)c1	i	i	?	?	i	i
COc1ccc(Cl)cc1NC(=O)CN1C(=O)COc2ccc(S(=O)(=O)NC3CCCC3)cc21	nt	nt	i	i	nt	nt
O=C(Nc1ccccc1)N1CCC2(CCNCC2)CC1	nt	nt	i	i	nt	nt
O=C(NCC1CCN(Cc2cccc(Cl)c2)CC1)Nc1ccc(Cl)cc1	-61	?	?	?	i	?
CCOC(COC(=O)c1ccccc1C(=O)O)c1ccccc1 (centres undefined)	i	i	i	i	nt	i
COc1cccc(/C=C2\SC(=S)N(C(C)C(=O)NC3C=CS(=O)(=O)C3)C2=O)c1 (centres undefined)	?	?	?	?	?	i
CCOc1ccc(Br)cc1CNCCSc1nnnn1-c1ccccc1	nt	nt	18.4µM	?	nt	nt
Nc1cc(=O)[nH]c(=O)n1CCc1ccccc1	i	i	i	i	i	i
O=C(CCC(=O)OCC(=O)c1ccc(Cl)cc1)Nc1ccc(Oc2ccccc2)cc1	nt	nt	i	i	nt	nt
Cc1oc2ncn(C)c(=O)c2c1C(=O)Nc1ccc(F)cc1	nt	nt	i	i	nt	nt
CC(=NNC(=S)Nc1cccc(C)c1)c1ccccn1	i	?	0.018µM	0.033µM	i	i
COc1cccc(CNC(=O)CSc2nc(=O)n(Cc3ccncc3)c3c2CCC3)c1	i	i	i	i	i	i
COc1cccc(NC(=O)c2ccc(N3C(=O)C4CCC(C)CC4C3=O)cc2)c1 (centres undefined)	i	i	i	?	i	?
CCC(=O)O	nt	nt	i	i	nt	nt
C=CC[C@@H](CC(=O)N(CCO)Cc1ccccc1)C(=O)N[C@H](COC(=O)[C@H](CC=C)CC(=O)OC(C)(C)C)Cc1c[nH]c2ccccc12	-58.9	?	23.1µM	16.4µM	i	i
COc1cc(C2=NOC(C(=O)NCc3ccco3)C2)cc(OC)c1OC (centres undefined)	i	nt	4.11µM	3.26µM	nt	nt
Cc1ccc(O)c(-c2cc(C(F)(F)C(F)F)[nH]n2)c1	i	?	?	16.4µM	i	i
CN(C(=O)c1ccc(NC(=O)Cc2ccc(NC(=O)C3CCCN(C(=O)CCc4ccccc4)C3)cc2)cc1)C1CC1 (centres undefined)	i	i	?	13µM	i	i
O=C(NCC1CCN(Cc2ccccc2F)CC1)Nc1ccccc1F	i	i	i	i	i	i
CC(C)Sc1nc2c(cnn2-c2ccccc2)c(=O)[nH]1	i	i	i	i	i	i
O=C(NN1C(=O)c2ccccc2NC1c1ccc([N+](=O)[O-])o1)c1ccccc1 (centres undefined)	-76.3	i	?	16.4µM	i	i
Cc1nn(C)c2c1c(C(F)(F)F)cc(=O)n2C(C)C(=O)N1CCN(c2ccccc2)CC1 (centres undefined)	nt	nt	23.1µM	?	nt	nt
CCN(CC)CCn1c(=N)n(CCOc2ccccc2Cl)c2ccccc21	nt	nt	3.7µM	4.1µM	nt	nt
SMILES	IL1B secr inh	HT1080 IDH1KD tx	TDP1 cell CPT	DT40 TDP1 no CPT	uPA generation	HT1080NT lethal
Cc1ccc(S(=O)(=O)ON2C(=O)c3cccc4cccc(c34)C2=O)cc1	i	i	?	16.4µM	i	i
Cc1cccc(OCC(=O)N(Cc2ccco2)C2CCS(=O)(=O)C2)c1C (centres undefined)	i	i	i	?	i	i
CCN(C(=O)Cn1c(=O)n2nc(CCn3nc(C)cc3C)nc2c2ccccc21)c1cccc(C)c1	i	i	i	i	i	i
CCCCNC(=O)O[C@@H]1C[C@@H]2CCN3C(=O)CCC[C@H]([C@H]1CC)[C@H]23	i	i	14.1µM	10µM	i	i
O=C(/C=C/C=C/c1ccccc1)CC1(O)C(=O)N(CCc2ccccc2)c2ccccc21 (centres undefined)	-100	i	21µM	18µM	i	i
COc1ccc(NC(=O)COC(=O)CNC(=O)C2CCCCC2)cc1OC	i	i	i	i	i	i
COc1ccc(/C=C(\NC(=O)c2ccco2)C(=O)NC(Cc2ccccc2)C(=O)O)cc1 (centres undefined)	i	i	i	i	i	i
C/C(=N\NC(=O)C(C)Sc1ccccc1)c1ccc([N+](=O)[O-])cc1 (centres undefined)	i	i	?	4.11µM	i	i
CCC(Sc1ccc2nnc(-c3ccc(OC)c(OC)c3)n2n1)C(=O)O (centres undefined)	i	i	i	i	nt	i
Cc1ccc(NC(=O)CCCn2c3ccccc3c(=O)c3cc(C)ccc32)c(Br)c1	nt	nt	?	14.6µM	nt	nt
O=c1ccc(-c2ccccc2)nn1Cc1ccc(F)cc1Cl	?	?	?	?	i	i
CC(=O)/C=C1\N(C)c2ccc(C)cc2C1(C)C	i	i	6.51µM	5.17µM	i	i
C/C(CC(=O)Nc1ccc(Cl)cc1Cl)=N\NC(N)=S	i	7.94µM	i	i	nt	10µM
CCc1occc(=O)c1Oc1cc(NN2CCCCC2)c([N+](=O)[O-])cc1[N+](=O)[O-]	i	i	i	?	i	i
COc1ccccc1-c1cc(C(=O)NCc2ccccc2)c2c(-c3ccc(C)cc3)[nH]nc2n1	nt	nt	23µM	?	nt	nt
CCCN[C@H]1CCc2nc(N)sc2C1	i	i	?	17µM!	i	i
CSc1ncccc1C(=O)N1CCCC(CCC(=O)NCc2ccc(F)c(F)c2)C1 (centres undefined)	i	i	?	?	i	i
N#Cc1cc(C(=O)c2cc(Cl)ccc2O)cn(-c2ccccc2)c1=O	i	i	i	i	i	i
Cc1ccccc1NS(=O)(=O)c1ccc(C(=O)N2CCC2)cc1	i	i	i	?	i	i
